Assays:
Experiment in all cases: DAPPL (digital affinity profiling via proximity ligation, sequencing); 10 mM Tris-HCl pH 7.5, 50 mM NaCl, 1 mM DTT, 4% glycerol, room temperature, 30 min; GST-TFs on glutathione beads, 16-mer random dsDNA library, 0.1% formaldehyde crosslink after washing; high values mean tight binding
Details in all cases: protein: recombinant; tags: N-terminal GST; dsDNA, one strand shown
ERF = molecular target: T1, ERF (Homo sapiens, UniProt P50548 1-548)
T1 sequence: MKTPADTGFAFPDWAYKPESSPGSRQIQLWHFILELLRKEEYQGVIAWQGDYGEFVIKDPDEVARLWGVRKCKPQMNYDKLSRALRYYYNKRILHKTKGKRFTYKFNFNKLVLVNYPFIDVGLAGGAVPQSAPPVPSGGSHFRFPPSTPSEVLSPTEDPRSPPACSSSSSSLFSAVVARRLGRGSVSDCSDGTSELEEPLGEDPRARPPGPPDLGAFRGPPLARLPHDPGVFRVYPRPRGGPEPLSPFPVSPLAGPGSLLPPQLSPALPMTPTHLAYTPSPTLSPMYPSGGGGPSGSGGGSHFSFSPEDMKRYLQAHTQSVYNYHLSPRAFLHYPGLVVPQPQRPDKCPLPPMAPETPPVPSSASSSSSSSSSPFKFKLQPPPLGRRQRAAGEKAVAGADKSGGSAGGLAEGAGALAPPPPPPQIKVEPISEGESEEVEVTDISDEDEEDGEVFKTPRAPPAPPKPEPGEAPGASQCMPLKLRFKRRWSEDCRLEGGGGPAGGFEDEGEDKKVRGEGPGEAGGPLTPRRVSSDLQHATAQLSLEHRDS
Procedure, shortened: (§1)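 Yeast served to express human transcription factors as GST fusions, which were then captured on glutathione beads and labelled with DNA barcodes. Pooled with a tag-only sample, they were incubated with 200 nmole of a 16-mer random double-stranded DNA library for 30 min at room temperature in Tris/NaCl/DTT/glycerol buffer, washed, crosslinked with 0.1% formaldehyde, ligated by proximity, amplified by PCR and sequenced. Dividing each hexamer's read frequency for a factor by its frequency for the tag-only sample gives the binding signal.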

ETV3L = molecular target: T2, ETV3L (Homo sapiens, UniProt Q6ZN32 1-361)
T2 sequence: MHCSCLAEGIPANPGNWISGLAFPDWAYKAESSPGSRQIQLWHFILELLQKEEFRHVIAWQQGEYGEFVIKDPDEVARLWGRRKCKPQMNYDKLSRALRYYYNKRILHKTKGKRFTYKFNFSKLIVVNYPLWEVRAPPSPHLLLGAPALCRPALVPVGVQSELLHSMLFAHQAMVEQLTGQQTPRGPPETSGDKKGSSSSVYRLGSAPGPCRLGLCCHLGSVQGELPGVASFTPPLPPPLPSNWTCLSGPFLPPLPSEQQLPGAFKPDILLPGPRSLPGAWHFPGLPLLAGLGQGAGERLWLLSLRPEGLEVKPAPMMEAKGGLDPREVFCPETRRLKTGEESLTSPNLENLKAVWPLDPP
Procedure, shortened: as §1

ETS2 = molecular target: T3, ETS2 (Homo sapiens, UniProt P15036 1-469)
T3 sequence: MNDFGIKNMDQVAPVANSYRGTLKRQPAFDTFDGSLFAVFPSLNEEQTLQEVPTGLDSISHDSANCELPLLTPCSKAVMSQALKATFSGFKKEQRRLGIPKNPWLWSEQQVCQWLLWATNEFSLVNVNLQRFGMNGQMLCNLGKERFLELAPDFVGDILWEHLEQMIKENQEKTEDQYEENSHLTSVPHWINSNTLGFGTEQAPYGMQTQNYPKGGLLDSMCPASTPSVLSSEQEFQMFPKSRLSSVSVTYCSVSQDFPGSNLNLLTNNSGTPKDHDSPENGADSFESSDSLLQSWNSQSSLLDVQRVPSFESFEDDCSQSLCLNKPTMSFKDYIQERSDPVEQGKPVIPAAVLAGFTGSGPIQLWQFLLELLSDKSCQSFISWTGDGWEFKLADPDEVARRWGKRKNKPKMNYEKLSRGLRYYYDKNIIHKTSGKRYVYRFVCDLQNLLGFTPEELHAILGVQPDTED
Procedure, shortened: as §1

SPDEF = molecular target: T4, SPDEF (Homo sapiens, UniProt O95238 1-335)
T4 sequence: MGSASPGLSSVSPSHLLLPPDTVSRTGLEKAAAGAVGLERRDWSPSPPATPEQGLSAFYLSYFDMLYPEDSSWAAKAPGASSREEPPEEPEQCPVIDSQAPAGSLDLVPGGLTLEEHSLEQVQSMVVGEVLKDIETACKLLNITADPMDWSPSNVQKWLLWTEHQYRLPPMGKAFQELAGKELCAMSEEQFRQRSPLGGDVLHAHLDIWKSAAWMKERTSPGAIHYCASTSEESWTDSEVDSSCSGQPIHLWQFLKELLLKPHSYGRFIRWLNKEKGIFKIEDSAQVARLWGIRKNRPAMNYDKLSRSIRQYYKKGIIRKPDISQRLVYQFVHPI
Procedure, shortened: as §1

ETV7 = molecular target: T5, ETV7 (Homo sapiens, UniProt Q9Y603 1-341)
T5 sequence: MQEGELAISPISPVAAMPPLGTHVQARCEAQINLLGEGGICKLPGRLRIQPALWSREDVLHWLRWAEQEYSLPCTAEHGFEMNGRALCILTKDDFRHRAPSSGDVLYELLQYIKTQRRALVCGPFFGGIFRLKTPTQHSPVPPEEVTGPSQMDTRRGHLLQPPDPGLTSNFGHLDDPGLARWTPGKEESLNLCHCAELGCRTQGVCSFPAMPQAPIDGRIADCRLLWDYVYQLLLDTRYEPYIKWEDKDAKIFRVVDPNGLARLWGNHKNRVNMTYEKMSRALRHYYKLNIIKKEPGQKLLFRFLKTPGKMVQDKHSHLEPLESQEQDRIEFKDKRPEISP
Procedure, shortened: as §1

ELF5 = molecular target: T6, ELF5 (Homo sapiens, UniProt Q9UKW6-2 1-255)
T6 sequence: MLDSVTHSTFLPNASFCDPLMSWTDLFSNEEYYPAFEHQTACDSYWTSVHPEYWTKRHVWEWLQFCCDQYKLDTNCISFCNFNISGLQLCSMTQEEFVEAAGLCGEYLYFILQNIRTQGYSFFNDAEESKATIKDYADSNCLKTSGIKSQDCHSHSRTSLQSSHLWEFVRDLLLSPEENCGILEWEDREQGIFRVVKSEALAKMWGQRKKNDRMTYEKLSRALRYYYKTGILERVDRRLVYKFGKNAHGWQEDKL
Procedure, shortened: as §1

ETV3 = molecular target: T7, ETV3 (Homo sapiens, UniProt P41162-2 1-143)
T7 sequence: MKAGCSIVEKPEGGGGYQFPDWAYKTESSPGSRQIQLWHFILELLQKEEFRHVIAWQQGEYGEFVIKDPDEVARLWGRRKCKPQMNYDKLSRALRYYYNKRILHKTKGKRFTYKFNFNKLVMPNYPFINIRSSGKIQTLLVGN
Procedure, shortened: as §1

ETV6 = ETV6 (Homo sapiens, UniProt P41212 1-452)
Procedure, shortened: as §1

ETV6, sequence (P41212 whole entry): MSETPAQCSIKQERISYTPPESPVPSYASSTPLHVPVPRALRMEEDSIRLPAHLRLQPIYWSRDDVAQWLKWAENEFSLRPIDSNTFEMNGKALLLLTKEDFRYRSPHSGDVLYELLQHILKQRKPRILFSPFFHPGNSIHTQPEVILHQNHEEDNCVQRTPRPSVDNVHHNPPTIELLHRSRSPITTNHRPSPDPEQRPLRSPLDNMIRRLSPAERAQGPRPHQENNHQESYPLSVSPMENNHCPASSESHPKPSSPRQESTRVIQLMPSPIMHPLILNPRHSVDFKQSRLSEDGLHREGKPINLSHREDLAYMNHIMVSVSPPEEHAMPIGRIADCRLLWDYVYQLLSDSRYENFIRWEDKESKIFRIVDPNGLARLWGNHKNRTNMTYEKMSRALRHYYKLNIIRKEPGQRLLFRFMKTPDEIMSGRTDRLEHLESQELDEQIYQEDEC

How did the binding signal (ERF) turn out when TGTTAC was run?
Its binding signal is 1.3 fold enrichment (6-mer frequency, TF over GST control).

What about the binding signal (ETV3L) of the same sequence?
Its binding signal is 1.41 fold enrichment (6-mer frequency, TF over GST control).

What about the binding signal (ETS2) of the same sequence?
Its binding signal is 1.39 fold enrichment (6-mer frequency, TF over GST control).

And the binding signal (SPDEF)?
The binding signal was 1.54 fold enrichment (6-mer frequency, TF over GST control).

And the binding signal (ETV7)?
Its binding signal is 1.42 fold enrichment (6-mer frequency, TF over GST control).

What about the binding signal (ELF5) of the same sequence?
Its binding signal is 1.43 fold enrichment (6-mer frequency, TF over GST control).

And the binding signal (ETV3)?
Its binding signal is 1.44 fold enrichment (6-mer frequency, TF over GST control).

And the binding signal (ETV6)?
Its binding signal is 1.31 fold enrichment (6-mer frequency, TF over GST control).

Which binding signal (ERF) does the source give for CCTTCA here?
The binding signal was 1.42 fold enrichment (6-mer frequency, TF over GST control).

What about the binding signal (ETV3L) of the same sequence?
The binding signal was 1.21 fold enrichment (6-mer frequency, TF over GST control).

What about the binding signal (ETS2) of the same sequence?
Its binding signal is 1.38 fold enrichment (6-mer frequency, TF over GST control).

What about the binding signal (SPDEF) of the same sequence?
Its binding signal is 1.48 fold enrichment (6-mer frequency, TF over GST control).

What about the binding signal (ETV7) of the same sequence?
Its binding signal is 1.26 fold enrichment (6-mer frequency, TF over GST control).

What about the binding signal (ELF5) of the same sequence?
Its binding signal is 1.56 fold enrichment (6-mer frequency, TF over GST control).

And the binding signal (ETV3)?
Its binding signal is 1.46 fold enrichment (6-mer frequency, TF over GST control).

What about the binding signal (ETV6) of the same sequence?
Its binding signal is 1.5 fold enrichment (6-mer frequency, TF over GST control).

Which binding signal (ERF) does the source give for GATGAA here?
Its binding signal is 1.17 fold enrichment (6-mer frequency, TF over GST control).

What about the binding signal (ETV3L) of the same sequence?
Its binding signal is 1.25 fold enrichment (6-mer frequency, TF over GST control).

What about the binding signal (ETS2) of the same sequence?
Its binding signal is 1.19 fold enrichment (6-mer frequency, TF over GST control).

What about the binding signal (SPDEF) of the same sequence?
The binding signal was 1.15 fold enrichment (6-mer frequency, TF over GST control).

What about the binding signal (ETV7) of the same sequence?
Its binding signal is 1.24 fold enrichment (6-mer frequency, TF over GST control).

And the binding signal (ELF5)?
The binding signal was 1.17 fold enrichment (6-mer frequency, TF over GST control).

What about the binding signal (ETV3) of the same sequence?
Its binding signal is 1.11 fold enrichment (6-mer frequency, TF over GST control).

And the binding signal (ETV6)?
The binding signal was 1.18 fold enrichment (6-mer frequency, TF over GST control).

What does the source list for AACTTG?
binding signal (ERF): 1.18 fold enrichment (6-mer frequency, TF over GST control); binding signal (ETV3L): 1.17 fold enrichment (6-mer frequency, TF over GST control); binding signal (ETS2): 1.18 fold enrichment (6-mer frequency, TF over GST control); binding signal (SPDEF): 1.14 fold enrichment (6-mer frequency, TF over GST control); binding signal (ETV7): 1.08 fold enrichment (6-mer frequency, TF over GST control); binding signal (ELF5): 1.06 fold enrichment (6-mer frequency, TF over GST control); binding signal (ETV3): 1.28 fold enrichment (6-mer frequency, TF over GST control); binding signal (ETV6): 1.09 fold enrichment (6-mer frequency, TF over GST control)

CTTGAA was tested. Which binding signal (ERF) did it give?
Its binding signal is 1.2 fold enrichment (6-mer frequency, TF over GST control).

What about the binding signal (ETV3L) of the same sequence?
Its binding signal is 1.11 fold enrichment (6-mer frequency, TF over GST control).

And the binding signal (ETS2)?
The binding signal was 1.16 fold enrichment (6-mer frequency, TF over GST control).

And the binding signal (SPDEF)?
The binding signal was 1.13 fold enrichment (6-mer frequency, TF over GST control).

What about the binding signal (ETV7) of the same sequence?
The binding signal was 1.08 fold enrichment (6-mer frequency, TF over GST control).

What about the binding signal (ELF5) of the same sequence?
Its binding signal is 1.15 fold enrichment (6-mer frequency, TF over GST control).

And the binding signal (ETV3)?
The binding signal was 1.16 fold enrichment (6-mer frequency, TF over GST control).

And the binding signal (ETV6)?
The binding signal was 1.07 fold enrichment (6-mer frequency, TF over GST control).

Which results are given for GGATGC?
binding signal (ERF): 1.13 fold enrichment (6-mer frequency, TF over GST control); binding signal (ETV3L): 1.19 fold enrichment (6-mer frequency, TF over GST control); binding signal (ETS2): 1.2 fold enrichment (6-mer frequency, TF over GST control); binding signal (SPDEF): 1.91 fold enrichment (6-mer frequency, TF over GST control); binding signal (ETV7): 1.22 fold enrichment (6-mer frequency, TF over GST control); binding signal (ELF5): 1.25 fold enrichment (6-mer frequency, TF over GST control); binding signal (ETV3): 1.3 fold enrichment (6-mer frequency, TF over GST control); binding signal (ETV6): 1.15 fold enrichment (6-mer frequency, TF over GST control)

What does the source list for GATGCG?
binding signal (ERF): 1.17 fold enrichment (6-mer frequency, TF over GST control); binding signal (ETV3L): 1.25 fold enrichment (6-mer frequency, TF over GST control); binding signal (ETS2): 1.2 fold enrichment (6-mer frequency, TF over GST control); binding signal (SPDEF): 1.25 fold enrichment (6-mer frequency, TF over GST control); binding signal (ETV7): 1.22 fold enrichment (6-mer frequency, TF over GST control); binding signal (ELF5): 1.1 fold enrichment (6-mer frequency, TF over GST control); binding signal (ETV3): 1.23 fold enrichment (6-mer frequency, TF over GST control); binding signal (ETV6): 1.12 fold enrichment (6-mer frequency, TF over GST control)
